This passage reports outcome and AC50 results from PubChem BioAssay (EPA / NIEHS).

Conditions in all cases: mRNA level, 48 h; actives raise or lower the signal
Read-out in assay [1]: Cyclin Dependent Kinase Inhibitor 1A (CDKN1A), CDKN1A (gene 1026)
In words: LTEA_HepaRG_CDKN1A: Life Technologies and Expression Analysis (LTEA) Assay for Cyclin Dependent Kinase Inhibitor 1A (CDKN1A) using HepaRG (AID 2283450). Summed up:
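Read-out is CDKN1A mRNA by TaqMan qRT-PCR, normalized to three housekeeping genes and fitted in both directions against the DMSO baseline. Human HepaRG cells were treated 48 h with test chemicals up to 100 uM in half-log steps, 0.5% DMSO.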

Read-out in assay [2]: Cyclin D1 (CCND1), CCND1 (gene 595)
In words: LTEA_HepaRG_CCND1: Life Technologies and Expression Analysis (LTEA) Assay for Cyclin D1 (CCND1) using HepaRG (AID 2283451). Summed up:
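HepaRG plated 48 h, medium switched to serum-free induction medium, chemicals added in duplicate (top 100 uM, half-log steps, 0.5% DMSO) for 48 h, cells lysed, RNA measured by TaqMan qRT-PCR.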

Read-out in assay [3]: flavin-containing dimethylaniline monooxygenases 3 (FMO3), FMO3 (gene 2328)
In words: LTEA_HepaRG_FMO3: Life Technologies and Expression Analysis (LTEA) Assay for flavin-containing dimethylaniline monooxygenases 3 (FMO3) using HepaRG (AID 2283453).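 As to AC50: differentiated human HepaRG liver cells in serum-free induction medium.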 Summed up:
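FMO3 transcript quantified by TaqMan qRT-PCR against three housekeeping genes after 48 h chemical exposure of HepaRG cells. Eight-point half-log series, top 100 uM, 0.5% DMSO vehicle; phenobarbital 1mM induction control; up- or down-regulation fitted.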

Read-out in assay [4]: Cytochrome P450 (CYP1A1), CYP1A1 (gene 1543)
The assay is described as follows: LTEA_HepaRG_CYP1A1: Life Technologies and Expression Analysis (LTEA) Assay for Cytochrome P450 (CYP1A1) using HepaRG (AID 2283454). Summed up: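 HepaRG, 48 h post-plating switched to serum-free induction medium; 8-pt conc-response (top 100 uM, half-log, 0.5% DMSO), duplicates, 48 h. Lysis in RLT, TaqMan qRT-PCR for CYP1A1; gain or loss vs DMSO.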

Read-out in assay [5]: CFLAR gene, CFLAR (gene 8837)
The assay is described as follows: LTEA_HepaRG_CFLAR: Life Technologies and Expression Analysis (LTEA) Assay for CFLAR gene using HepaRG (AID 2283455). Summed up: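 Transcript level by qRT-PCR (normalized to ACTB, GAPDH and POLR2A) after 48 h chemical exposure of HepaRG cells, top concentration 100 uM with half-log steps, 0.5% DMSO vehicle, duplicates; fitted bidirectionally against DMSO baseline.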

Read-out in assay [6]: Forkhead box O1 (FOXO1), FOXO1 (gene 2308)
In words: LTEA_HepaRG_FOXO1: Life Technologies and Expression Analysis (LTEA) Assay for Forkhead box O1 (FOXO1) using HepaRG (AID 2283456). Summed up:
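FOXO1 transcript quantified by qRT-PCR after 48 h chemical exposure (top 100 uM, half-log steps, 0.5% DMSO) of HepaRG cells, housekeeping-normalized (ACTB/GAPDH/POLR2A). Changes fitted in both directions relative to vehicle.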

Read-out in assay [7]: growth arrest and DNA damage 45 (GADD45A), GADD45A (gene 1647)
In words: LTEA_HepaRG_GADD45A: Life Technologies and Expression Analysis (LTEA) Assay for growth arrest and DNA damage 45 (GADD45A) using HepaRG (AID 2283458). Summed up: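 Transcript induction or loss, quantified by TaqMan qRT-PCR against three housekeeping genes, is the read-out. HepaRG cells received chemicals for 48 h across eight half-log concentrations from 100 uM in 0.5% DMSO; gain and loss fitted relative to DMSO.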

Read-out in assay [8]: ABC Transporter (ABCB1), ABCB1 (gene 5243)
In words: LTEA_HepaRG_ABCB1: Life Technologies and Expression Analysis (LTEA) Assay for ABC Transporter (ABCB1) using HepaRG (AID 2283460). Summed up:
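ABCB1 transcript level measured by TaqMan qRT-PCR against three housekeeping genes after 48 h chemical exposure of differentiated HepaRG cells. Top concentration 100 uM, half-log steps, eight points, 0.5% DMSO vehicle; bidirectional fit relative to DMSO.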

Read-out in assay [9]: growth arrest and DNA damage 45 (GADD45B), GADD45B (gene 4616)
The assay is described as follows: LTEA_HepaRG_GADD45B: Life Technologies and Expression Analysis (LTEA) Assay for growth arrest and DNA damage 45 (GADD45B) using HepaRG (AID 2283461). Summed up:
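HepaRG, ~100,000 cells/well, 48 h plating; serum-free induction medium; cpd 100 uM top, half-log x8, 0.5% DMSO, duplicate, 48 h; lysis in RLT, RNA isolation, qRT-PCR; norm ACTB/GAPDH/POLR2A; bidirectional fit vs DMSO.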

Read-out in assay [10]: ABC Transporter (ABCC3), ABCC3 (gene 8714)
The assay is described as follows: LTEA_HepaRG_ABCC3: Life Technologies and Expression Analysis (LTEA) Assay for ABC Transporter (ABCC3) using HepaRG (AID 2283462). Summed up:
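Human HepaRG, 48 h dosing, 8-pt half-log series from 100 uM, 0.5% DMSO vehicle, duplicates. ABCC3 mRNA by TaqMan qRT-PCR, housekeeping-normalized; bidirectional curve fit vs DMSO.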

Read-out in assay [11]: ABC Transporter (ABCB11), ABCB11 (gene 8647)
In words: LTEA_HepaRG_ABCB11: Life Technologies and Expression Analysis (LTEA) Assay for ABC Transporter (ABCB11) using HepaRG (AID 2283463). Summed up:
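ABCB11 transcript levels quantified by TaqMan qRT-PCR against three housekeeping genes after 48 h chemical exposure of HepaRG cultures. Concentrations up to 100 uM in half-log steps, 0.5% DMSO vehicle; both induction and suppression scored.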

Read-out in assay [12]: ABC Transporter (ABCC2), ABCC2 (gene 1244)
The assay is described as follows: LTEA_HepaRG_ABCC2: Life Technologies and Expression Analysis (LTEA) Assay for ABC Transporter (ABCC2) using HepaRG (AID 2283464). Summed up: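 HepaRG, 48 h post-plating; serum-free induction medium; cpd 8-pt, 100 uM top, half-log, 0.5% DMSO, duplicate, 48 h. Readout: ABCC2 mRNA by qRT-PCR, norm. ACTB/GAPDH/POLR2A. Bidirectional fit vs DMSO baseline.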

Read-out in assay [13]: Broad substrate specificity ATP-binding cassette transporter ABCG2 (Homo sapiens) (UniProt Q9UNQ0)
In words: LTEA_HepaRG_ABCG2: Life Technologies and Expression Analysis (LTEA) Assay for ABC Transporter (ABCG2) using HepaRG (AID 2283465). Summed up:
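ABCG2 transcript was quantified by TaqMan qRT-PCR against three housekeeping genes in HepaRG cells. Cells were treated in duplicate for 48 h across an 8-point half-log series up to 100 uM, with 0.5% DMSO vehicle. Gain or loss versus DMSO was fit.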

Read-out in assay [14]: Peroxisomal acyl-coenzyme A oxidase 1 (ACOX1) gene, ACOX1 (gene 51)
In words: LTEA_HepaRG_ACOX1: Life Technologies and Expression Analysis (LTEA) Assay for Peroxisomal acyl-coenzyme A oxidase 1 (ACOX1) gene using HepaRG (AID 2283467). Summed up: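 ACOX1 transcript levels were quantified by TaqMan qRT-PCR against three housekeeping genes after 48 h chemical exposure of differentiated human HepaRG cells. Exposure used eight half-log steps topping at 100 uM, 0.5% DMSO vehicle, in duplicate. Bidirectional curve fits were made relative to DMSO.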

Read-out in assay [15]: Alkaline Phosphatase, Placental (ALPP) gene, ALPP (gene 250)
In words: LTEA_HepaRG_ALPP: Life Technologies and Expression Analysis (LTEA) Assay for Alkaline Phosphatase, Placental (ALPP) gene using HepaRG (AID 2283468).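 As to AC50: differentiated human HepaRG liver cells in serum-free induction medium.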 Summed up: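 HepaRG, 48 h plating then 48 h dosing, serum-free induction medium, 0.5% DMSO. 8 conc, half-log, max 100 uM, duplicates. Endpoint: ALPP transcript by qRT-PCR, housekeeping-normalized; gain or loss fitted vs DMSO.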

Read-out in assay [16]: Bcl-2 (BAD) gene, BAD (gene 572)
In words: LTEA_HepaRG_BAD: Life Technologies and Expression Analysis (LTEA) Assay for Bcl-2 (BAD) gene using HepaRG (AID 2283469). Summed up: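 Read-out: qRT-PCR of BAD mRNA, normalized to three housekeeping genes. Human HepaRG cultures got 48 h chemical exposure in 0.5% DMSO, duplicate eight-point half-log series topping at 100 uM. Gain or loss of signal fitted versus DMSO vehicle.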

Read-out in assay [17]: Forkhead box O3 (FOXO3), FOXO3 (gene 2309)
In words: LTEA_HepaRG_FOXO3: Life Technologies and Expression Analysis (LTEA) Assay for Forkhead box O3 (FOXO3) using HepaRG (AID 2283459). Summed up: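 FOXO3 transcript measured by qRT-PCR (normalized to ACTB, GAPDH, POLR2A) after 48 h exposure of HepaRG cells in serum-free induction medium. Duplicates, eight half-log concentrations up to 100 uM, 0.5% DMSO; gain or loss fitted against DMSO.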

Read-out in assay [18]: ATP-citrate lyase (ACLY), ACLY (gene 47)
In words: LTEA_HepaRG_ACLY: Life Technologies and Expression Analysis (LTEA) Assay for ATP-citrate lyase (ACLY) using HepaRG (AID 2283466). Summed up:
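ACLY mRNA quantified by qRT-PCR on Fluidigm arrays against three housekeeping genes, after 48 h chemical treatment of HepaRG cells (top concentration 100 uM, half-log steps, 0.5% DMSO vehicle). Up- or down-regulation fitted relative to DMSO.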

Read-out in assay [19]: catalase (CAT), CAT (gene 847)
The assay is described as follows: LTEA_HepaRG_CAT: Life Technologies and Expression Analysis (LTEA) Assay for catalase (CAT) using HepaRG (AID 2283452). Summed up:
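Expression of CAT was quantified by TaqMan qRT-PCR with ACTB/GAPDH/POLR2A normalization after 48 h chemical exposure of HepaRG. Eight-point half-log series, top 100 uM, in 0.5% DMSO; gain or loss fitted against vehicle.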

SMILES strings stand for the structures. Activity calls are given as the source filed them. The calls were made as follows: active = hit-call score of the fitted dose curve at least 0.9, where 1 is the maximum; inactive = score below 0.9.

Chain of Broad substrate specificity ATP-binding cassette transporter ABCG2 (Homo sapiens) (Q9UNQ0 whole entry, looked up): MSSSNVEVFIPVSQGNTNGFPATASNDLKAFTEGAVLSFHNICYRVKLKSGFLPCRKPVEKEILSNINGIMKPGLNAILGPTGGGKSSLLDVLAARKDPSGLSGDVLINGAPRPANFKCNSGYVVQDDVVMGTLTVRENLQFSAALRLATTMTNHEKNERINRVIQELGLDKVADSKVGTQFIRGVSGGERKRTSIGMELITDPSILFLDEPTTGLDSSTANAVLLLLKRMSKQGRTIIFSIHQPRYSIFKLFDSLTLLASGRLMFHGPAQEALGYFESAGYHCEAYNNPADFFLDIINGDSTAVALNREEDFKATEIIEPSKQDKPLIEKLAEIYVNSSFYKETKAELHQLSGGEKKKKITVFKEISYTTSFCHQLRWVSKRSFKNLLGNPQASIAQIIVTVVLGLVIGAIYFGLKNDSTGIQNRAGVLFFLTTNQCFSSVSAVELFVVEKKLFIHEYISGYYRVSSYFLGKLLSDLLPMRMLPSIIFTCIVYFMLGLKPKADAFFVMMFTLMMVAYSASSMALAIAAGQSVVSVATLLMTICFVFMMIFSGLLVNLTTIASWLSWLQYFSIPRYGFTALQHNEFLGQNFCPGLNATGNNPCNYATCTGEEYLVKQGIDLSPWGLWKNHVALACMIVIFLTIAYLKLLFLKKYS

Regarding `Cc1nc(N(C)C)nc(OC(=O)N(C)C)c1C`, the call in assay [1], in [2], in assay [3], in assay [5], in [6] and in assay [7] was inactive. The compound was called inactive in assay [9], in assay [10], in assay [11], in assay [12], in [13] and in assay [14]. Also, the compound was classed as inactive in assay [15] and in assay [16]. The half-maximal activity concentration (AC50) was 34.3 µM (active) in assay [4] and 9.92 µM (active) in assay [8].

With `CC(C)N1C(=O)c2ccccc2NS1(=O)=O`, the result in [1], in assay [2], in [3], in assay [4], in [5] and in assay [7] was inactive. Moreover, the compound was called inactive in assay [17], in [9], in [10], in assay [11], in assay [12] and in assay [13]. Moreover, the result in assay [18], in [14], in assay [15] and in [16] was inactive.

On to `CNC(=O)Oc1cccc2ccccc12`, for which the outcome in [1], in [2], in assay [19], in assay [3], in [4] and in [5] was inactive. Also, the call in assay [7], in assay [17], in assay [10], in assay [11], in [12] and in [13] was inactive. The outcome in [18], in [14], in assay [15] and in assay [16] was inactive.

In the case of `N#Cc1c(Cl)cccc1Cl`, the result in assay [1], in assay [2], in [3], in assay [5], in assay [7] and in assay [17] was inactive. Also, the result in [9], in [10], in [11], in [12], in assay [13] and in assay [14] was inactive. Moreover, the compound was classed as inactive in assay [15] and in assay [16]. In addition, the AC50 in [4] was 50 µM (active).

As to `CSC(=O)c1c(C(F)F)nc(C(F)(F)F)c(C(=O)SC)c1CC(C)C`, the compound was called inactive in [1], in assay [2], in [19], in assay [5], in assay [6] and in [7]. The compound was classed as inactive in assay [17], in assay [8], in assay [10], in [13], in assay [14] and in assay [16]. In addition, the AC50 in assay [3] was 86.8 µM (active); in assay [4] it was 17.1 µM (active); in [11], 49.8 µM (active); in assay [12], 9.66 µM (active); in assay [18], 77.9 µM (active); in assay [15] it was 49.8 µM (active).

Consider `Clc1nc(Cl)nc(Nc2ccccc2Cl)n1`, for which the compound was called inactive in assay [1], in assay [2], in assay [19], in assay [3], in [5] and in [7]. Further, the call in assay [17], in [9], in assay [10], in [11], in assay [12] and in assay [13] was inactive. Also, the call in assay [14], in assay [15] and in [16] was inactive. In addition, the AC50 in assay [4] was 25.5 µM (active).

Consider `Cc1ccc(N=CN(C)C=Nc2ccc(C)cc2C)c(C)c1`, for which the compound was called inactive in [2], in assay [19], in assay [3], in assay [5], in assay [6] and in [7]. In addition, the outcome in assay [17], in [9], in assay [10], in assay [11], in assay [12] and in [13] was inactive. Besides, the compound was classed as inactive in assay [14], in assay [15] and in assay [16]. Also, in assay [4], the AC50 is 41.2 µM (active).

In the case of `COC(=O)c1c(C(F)F)nc(C(F)(F)F)c(C2=NCCS2)c1CC(C)C`, the compound was classed as inactive in [1], in assay [2], in assay [3], in assay [4], in assay [5] and in assay [17]. Also, the compound was classed as inactive in assay [8], in assay [10], in assay [11], in assay [13], in assay [14] and in [15]. In addition, the outcome in assay [16] was inactive. The AC50 in [7] was 0.0299 µM (active); in [12], 50 µM (active).

A word on the AC50: it is the concentration at which the activity in the assay is half-maximal.
